The source of these data is PubChem BioAssay AID778 (Sanford-Burnham Center for Chemical Genomics, 2007).

Usually inhibition stands for the drop in the measured response relative to a control, in per cent.

Molecules are shown by their SMILES. Hit rate of the full screen: of about 96,000 compounds, about 20,000 (21%) were called active.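 The calls were made as follows: active = CYP2C19 inhibition above a set limit at 5 µM in the primary screen (cut at about 50% in these data); inactive = the rest.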 The list is a sample of the results.

Chain of Cytochrome P450 2C19 (Homo sapiens) (P33261 whole entry, looked up): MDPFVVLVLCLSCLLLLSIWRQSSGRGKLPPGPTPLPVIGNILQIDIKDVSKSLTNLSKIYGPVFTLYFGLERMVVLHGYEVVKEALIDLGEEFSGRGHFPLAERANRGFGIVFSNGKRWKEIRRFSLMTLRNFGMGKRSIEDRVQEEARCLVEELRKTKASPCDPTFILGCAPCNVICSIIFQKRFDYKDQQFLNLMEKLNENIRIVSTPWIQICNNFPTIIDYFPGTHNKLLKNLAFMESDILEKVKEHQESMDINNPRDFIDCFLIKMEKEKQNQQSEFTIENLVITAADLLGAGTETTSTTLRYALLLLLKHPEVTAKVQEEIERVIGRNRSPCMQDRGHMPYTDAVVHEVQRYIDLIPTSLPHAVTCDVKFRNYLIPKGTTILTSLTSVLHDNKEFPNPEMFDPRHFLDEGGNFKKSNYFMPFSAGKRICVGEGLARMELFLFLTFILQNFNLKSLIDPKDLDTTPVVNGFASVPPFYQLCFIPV

The test addresses Cytochrome P450 2C19 (Homo sapiens) (UniProt P33261). Briefly: blockers of cytochrome P450 2C19 activity – biochemical, luminescence, ADME assay, primary screen (AID 778).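 Also: plate controls were negative control wells for no effect and 2.5 mM tranylcypromine positive control for full effect.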 Particulars: CYP2C19 Supersomes, luciferin-H EGE luminescence, 30 min; at 5 µM; hits give high values.
For the molecule `Cc1ccsc1/C=C1\SC(N2CCOCC2)=NC1=O`, the inhibition is 29% (inactive).

For `CCn1c(SC)nc(O)c(C(c2ccc(OC)c(O)c2)c2c(O)nc(SC)n(CC)c2=O)c1=O`, the inhibition was -2.9% (inactive).

Regarding `CC(=O)Nn1cc2c(=O)n(C)c(=O)n(C)c2c1`, the inhibition is -4.8% (inactive).

Consider `CCc1ccc(CNC(=O)C2CCCN(c3nc4ccccc4o3)C2)cc1` (stereo not drawn), for which the inhibition is 65.8% (active).

For the molecule `CCc1ccccc1NC(=O)CSc1nnc([C@@H](NC(=O)OC(C)(C)C)C(C)C)o1`, the inhibition was 8% (inactive).

For `Cc1cc(C(=O)Nc2c(C)n(C)n(-c3ccccc3)c2=O)cs1`, the inhibition was -14% (inactive).

Turning to `COc1ccc(-c2nc3n(c2Br)CCC3)cc1`, the inhibition was 32.9% (inactive).

Regarding `O=C(NCCOc1ccccc1)c1ccccc1`, the inhibition was 60.7% (active).

On to `COc1ccc(-c2cc(C(F)(F)F)nc(S(C)(=O)=O)n2)cc1OC`, for which the inhibition was 12.6% (inactive).

Take `CN(C)c1ccc(/C=C2\NC(=S)N(Cc3ccccc3)C2=O)cc1`: the inhibition was 57.6% (active).

Turning to `CCN(CC)C(=O)CSc1nnc(CNc2ccc(F)cc2)n1Cc1ccco1`, the inhibition was -8.4% (inactive).

`O=C(Nc1ccc(-n2ccnc2P(=O)(O)c2ccccc2)cc1)c1ccccc1Br`: the inhibition was 96.9% (active).

For the molecule `O=C(CN1CCSCC1)N/N=C/c1ccc(F)cc1F`, the inhibition was 3.1% (inactive).

Consider `CC(C)(C)c1ccc(C(=O)NNC(=O)Cc2ccccc2)cc1`, for which the inhibition was 23.9% (inactive).

For the molecule `O=C(c1ccco1)N1CCN=C1SCc1cccc(Cl)c1`, the inhibition was 20.6% (inactive).

In the case of `CCOC(=O)Cn1c(=O)oc2cc(S(=O)(=O)N(C)Cc3ccco3)ccc21`, the inhibition is 14.9% (inactive).

For `O=C(NCCc1ccccc1)/C(=C\c1ccc([N+](=O)[O-])cc1)NC(=O)c1ccccc1`, the inhibition is -1.2% (inactive).

In the case of `CN(CCc1ccccn1)S(=O)(=O)c1ccc2c3c(cccc13)C(=O)N2`, the inhibition is 93.6% (active).

Turning to `COc1cccc(C2/C(=C(/O)c3ccncc3)C(=O)C(=O)N2CCCN(C)C)c1` (stereo not drawn), the inhibition is -12.6% (inactive).

`O=C(c1cccc(C(=O)N2CCN(c3ccc(F)cc3)CC2)c1)N1CCN(c2ccc(F)cc2)CC1`: the inhibition is 81.8% (active).

For the molecule `O=C(CN1CCN(S(=O)(=O)/C=C/c2ccccc2)CC1)NC(=O)NCc1ccco1`, the inhibition was 54% (active).

Turning to `CCOc1ccc(CC(=O)Nc2ccc(S(=O)(=O)Nc3cc(C)on3)cc2)cc1OCC`, the inhibition was 2% (inactive).

For `c1ccc2c(c1)OCC(CNc1ncnc3nc[nH]c13)O2` (stereo not drawn), the inhibition was 4% (inactive).

Take `COc1ccc(CCN2C(=O)c3[nH]nc(-c4ccccc4O)c3C2c2ccc(C)cc2)cc1OC` (stereo not drawn): the inhibition is 21.1% (inactive).

Take `O=C(NCCN1C(=O)C2C3C=CC(C3)C2C1=O)Nc1ccccn1` (stereo not drawn): the inhibition was -10.2% (inactive).

Consider `Cc1ccccc1CSc1nnc(-c2cccnc2)n1N`, for which the inhibition is 28.5% (inactive).

Turning to `O=C(O)c1ccc(COCC(F)(F)F)cc1`, the inhibition was -5.4% (inactive).

Turning to `CCOC(=O)C1=C(C)NC2=C(C(=O)CC(C)(C)C2)C1c1ccsc1` (stereo not drawn), the inhibition was 50.4% (active).

For `CCN(CC)CCn1c2ccc(Cl)cc2c2nc(C)sc21`, the inhibition is 49.4% (inactive).

Consider `COC(=O)C(C)n1cnc2c(nnn2-c2cccc(Cl)c2)c1=O` (stereo not drawn), for which the inhibition is 24.7% (inactive).

In the case of `Cc1cc(NC(=O)c2cccc(N3C(=O)CCC3=O)c2)no1`, the inhibition was 3% (inactive).

Take `CCOC(=O)c1ccc(N2C(=O)CC(Sc3nc(O)c(CC)c(=O)[nH]3)C2=O)cc1` (stereo not drawn): the inhibition is -1% (inactive).

Consider `O=C1c2cccnc2C(Nc2ccc(S(=O)(=O)N3CCCCCC3)cc2)N1Cc1ccccc1` (stereo not drawn), for which the inhibition is 40.6% (inactive).

Turning to `CCOC(=O)c1cnc(SCC(=O)NCc2ccco2)nc1N`, the inhibition was -1.2% (inactive).

As for `O=C(CSc1nnc(-c2cccnc2)n1Cc1ccco1)c1ccc(Cl)c(Cl)c1`, the inhibition is 79.7% (active).

In the case of `O=S(=O)(NCc1cccnc1)c1ccc(Cl)nc1`, the inhibition is 13.3% (inactive).

In the case of `COc1ccc(CN2CCn3ncc(C(=O)Nc4ccc(Cl)cc4Cl)c3C2=O)cc1`, the inhibition is -8.8% (inactive).

Take `COC(=O)c1ccc(S(=O)(=O)N2CCC(c3nc4ccccc4o3)CC2)cc1`: the inhibition was 8.7% (inactive).

Take `COCCOCCn1cnc2ccccc21`: the inhibition is -2.7% (inactive).

Consider `O=C(c1ccc(F)cc1)c1c[nH]c(C(=O)NCc2cccnc2)c1`, for which the inhibition was 65.3% (active).

Regarding `CC(C)(C)Cc1nnc(NC(=O)c2cc(-c3ccccc3)nc3ccccc23)s1`, the inhibition is 11.9% (inactive).

`c1ccc2cc3[nH]c(CN4CCCCC4)nc3cc2c1`: the inhibition was 82.7% (active).

Consider `Cc1ncn(C23CC4CC(CC(O)(C4)C2)C3)n1`, for which the inhibition was 3.7% (inactive).

Turning to `O=S(=O)(NCc1cccnc1)c1ccc(Br)s1`, the inhibition was 60.4% (active).

Take `CCCc1nc2ccccc2c(=O)n1NC(=O)c1c(O)c2ccccc2[nH]c1=O`: the inhibition was -11.7% (inactive).

As to `COCC(C)N=CC1=C(O)CC(C)(C)CC1=O` (stereo not drawn), the inhibition was 0.7% (inactive).

Take `COc1ccc2c(Cl)c(-c3nnco3)sc2c1`: the inhibition is 19% (inactive).

As to `COc1ccc(S(=O)(=O)Nc2c(C)n(C)n(-c3ccccc3)c2=O)cc1`, the inhibition was -4.1% (inactive).

For the molecule `COc1cccc(NC(=O)C2c3cc(OC)c(OC)cc3C(=O)N(C)C2c2cccnc2)c1` (stereo not drawn), the inhibition is 50.1% (active).

Turning to `COC(=O)c1ccc2c(=O)n(CC3CCCO3)c(=S)[nH]c2c1` (stereo not drawn), the inhibition is -6.3% (inactive).

In the case of `Cc1ccc(N2CCN(/N=C/c3cccs3)CC2)cc1`, the inhibition was 35.3% (inactive).

`CCOC(=O)c1sc(=S)n(-c2cccc(OC)c2)c1N`: the inhibition is 31.5% (inactive).

For `NC(=O)C1CCN(C(=O)c2ccc(-c3ccccc3)cc2)CC1`, the inhibition is 9.6% (inactive).

Turning to `C=CCNC(=O)C1CC=CCC1C(=O)O` (stereo not drawn), the inhibition is -11.3% (inactive).

`O=C(CN1C(=O)C2C3C=CC(C3)C2C1=O)Nc1nc(-c2ccccn2)cs1` (stereo not drawn): the inhibition is -13.1% (inactive).

For the molecule `c1ccc2cc(OCCN3CCCC3)ccc2c1`, the inhibition was 4.2% (inactive).

In the case of `CCOc1ccc(NC(=O)CCS(=O)(=O)c2ccc3c(c2)CCCN3C(=O)CC)cc1`, the inhibition is 3.3% (inactive).

On to `FC(F)(F)c1cc(-c2ccco2)nc(N2CCOCC2)n1`, for which the inhibition is -16.1% (inactive).

Take `CC1=NN(c2cccc(Cl)c2)C(=O)C12CC(C)=C(C)CS2` (stereo not drawn): the inhibition is 90% (active).

With `Cc1ccc(N2C(=O)S/C(=C/c3cn(C)c4ccccc34)C2=O)cc1`, the inhibition is -7.8% (inactive).

In the case of `CN1CCN(C(=O)C2C3C=CC(C3)C2C(=O)O)CC1` (stereo not drawn), the inhibition is 33.8% (inactive).

Regarding `COc1c(C(=O)N2CCCC2)ccc2ccccc12`, the inhibition was 53% (active).

For `CC(=O)NC(C)(C)C1CC=C(C)/C(=N\O)C1` (stereo not drawn), the inhibition is 2.5% (inactive).

As for `O=C(NC(=O)c1ccc(Cl)c(Cl)c1)OC1CCS(=O)(=O)C1` (stereo not drawn), the inhibition was -14.2% (inactive).

Regarding `COc1ccccc1N1CCN(C(=O)CSc2nnc(-c3ccoc3C)o2)CC1`, the inhibition was 17.4% (inactive).

As to `Cn1c(Cn2nnc3ccccc32)nnc1SCC(=O)c1ccccc1F`, the inhibition is 7.9% (inactive).

As to `Cc1noc(C)c1CSc1nc2cc(S(=O)(=O)N3CCOCC3)ccc2o1`, the inhibition was 63.9% (active).

Consider `Cc1nnc(SCC(=O)N2CCN(c3ccccc3)CC2)n1-c1ccccc1`, for which the inhibition is -4.9% (inactive).

Consider `CC1(C)Cc2cccc(OCC(N)=O)c2O1`, for which the inhibition was -16.5% (inactive).

For the molecule `COc1ccc2nc(NC3=NCN(CC4CCCO4)CN3)nc(C)c2c1` (stereo not drawn), the inhibition is 2% (inactive).

In the case of `O=C1c2oc3ccccc3c(=O)c2C(c2cccc(O)c2)N1c1ccccn1` (stereo not drawn), the inhibition was 38.4% (inactive).

In the case of `CCCCSc1nnc(-c2ccc(C)cc2)o1`, the inhibition is 49.4% (inactive).

As to `Cc1nc(-c2ccccc2)sc1C(=O)/C=C/c1ccccc1`, the inhibition was 16.8% (inactive).

As for `CC(C)Cn1c(N)c(C(=O)NCc2cccs2)c2nc3ccccc3nc21`, the inhibition is 19.7% (inactive).

Take `O=C(NCc1ccco1)c1cccn2c(=O)c3c4c(sc3nc12)CCCC4`: the inhibition is 45.2% (inactive).

For `Cc1nc2c(c(=O)n1Cc1ccco1)c1nc3ccccc3nc1n2Cc1ccccc1`, the inhibition was 3% (inactive).

With `N#Cc1nc(-c2ccc(OCc3ccccc3)cc2)oc1NCCCN1CCOCC1`, the inhibition is 7.4% (inactive).

On to `COC(=O)C1C(=O)c2c([nH]c(C(=O)OCCSC)c2C)CC1C` (stereo not drawn), for which the inhibition is 10.1% (inactive).

Take `Oc1ccc(-c2csc(Nc3cccnc3)n2)cc1`: the inhibition is 78.4% (active).

Turning to `O=C(/C(=N\O)n1cncn1)c1ccc(Br)cc1Br`, the inhibition was 33.6% (inactive).

Take `COC(=O)c1ccc(C2C3=C(Nc4nnnn42)c2ccccc2OC3)cc1` (stereo not drawn): the inhibition was 98.9% (active).

`COc1ccccc1N=C1SC(C)CN1C(=O)C1CCC1` (stereo not drawn): the inhibition was -1.1% (inactive).

Turning to `Cc1cc(C(=O)OCC(=O)c2c(N)n(C)c(=O)n(C)c2=O)c(C)o1`, the inhibition was 7.9% (inactive).

`C=CCNc1nc(C)nc(OC)n1`: the inhibition was -16.5% (inactive).

As to `COc1cc(OC)c(C(=O)NC2CC(C)(C)NC(C)(C)C2)cc1OC`, the inhibition was -7.8% (inactive).

As to `COC(=O)C(NC(C)=O)(Nc1nc2c(s1)CCCC2)C(F)(F)F` (stereo not drawn), the inhibition was 39.3% (inactive).

Turning to `O=C(Cn1c(-c2ccc(Cl)cc2)noc1=O)N1CCN(c2ccccc2F)CC1`, the inhibition was 12.6% (inactive).

Take `Cc1ccc(CS(=O)(=O)CCC(=O)NC2CC2)cc1`: the inhibition is 9.7% (inactive).

Regarding `Cc1ccc(C(=O)c2c(NC(=O)c3ccccc3)sc(C)c2C)cc1`, the inhibition was 23.7% (inactive).

For the molecule `CC(C)(C)c1csc(NC2=NS(=O)(=O)c3ccccc32)n1`, the inhibition is 0.4% (inactive).

For the molecule `C=CCn1c(SCc2csc(C)n2)nc2scc(-c3ccc(C)o3)c2c1=O`, the inhibition was 16.7% (inactive).

Turning to `CNC(=O)c1nnc(Cc2ccc(Cl)cc2)o1`, the inhibition was 45.2% (inactive).

For the molecule `CC(=O)NS(=O)(=O)c1ccc(NC(=S)NC(=O)C(C)(C)C)cc1`, the inhibition was -2.4% (inactive).

Consider `Cn1cccc1Cc1nnc(SCC(=O)NCc2ccc3c(c2)OCO3)n1CCc1ccccc1`, for which the inhibition is 88.3% (active).

On to `CCOC(=O)c1[nH]c(C)c(C(=O)OCC(=O)N2c3ccccc3CC2C)c1C` (stereo not drawn), for which the inhibition was 0.9% (inactive).

For the molecule `CSCCC(NC(=O)COc1ccccc1)C(=O)OCC(=O)c1cc2ccccc2o1` (stereo not drawn), the inhibition was 28.3% (inactive).

Regarding `O=S(=O)(N1CCOCC1)N1CCN(c2ccccc2F)CC1`, the inhibition was 61.1% (active).

Consider `Nn1c(Cc2cccc3ccccc23)nnc1SCC(=O)N1CC(=O)Nc2ccccc21`, for which the inhibition is -8.7% (inactive).
